Experimental data from PubChem BioAssay AID940 (Emory University Molecular Libraries Screening Center, 2007).
Out of some 260,000 compounds screened, about 2,200 (0.85%) were called active. What follows is part of a selection rich in actives, with near analogues and random picks from the rest. A number with no mark means an inactive call.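 How the source made its calls: active means compounds whose cAMP rise, as percent of the full-agonist control response, exceeds 60; inactive means the rest.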

target: Prostaglandin E2 receptor EP2 subtype (Homo sapiens) (UniProt P43116); test: modulation of human EP2 prostaglandin signaling – cell-based, HTRF cAMP, PGE2 stimulation, primary screen (AID 940); conditions: EP2-expressing cells, cAMP HTRF FRET, PGE2 co-stimulation; at 25 µM; active compounds read high;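 further: rat C6 glioma line stably carrying human EP2 under a CMV promoter; the protocol text gives 20 µM as final concentration; 100% = response of wells given 1 µM PGE2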
Sequence (P43116 whole entry, looked up): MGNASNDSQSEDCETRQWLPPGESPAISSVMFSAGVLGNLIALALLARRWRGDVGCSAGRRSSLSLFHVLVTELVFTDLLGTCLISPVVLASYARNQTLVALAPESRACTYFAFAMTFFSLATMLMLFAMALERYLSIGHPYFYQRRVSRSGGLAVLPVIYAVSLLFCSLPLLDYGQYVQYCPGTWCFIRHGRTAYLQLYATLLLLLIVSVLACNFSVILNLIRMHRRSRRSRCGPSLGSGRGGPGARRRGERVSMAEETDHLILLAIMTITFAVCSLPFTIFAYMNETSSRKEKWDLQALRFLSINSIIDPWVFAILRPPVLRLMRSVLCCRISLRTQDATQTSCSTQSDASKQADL

In order of falling induction:
1. Cc1cc2ccccc2nc1SCC(=O)Nc1ccccc1F  39.1%
2. COc1ccc(CSc2nc(N3CCOCC3)c3c(c2C#N)CC(C)(C)OC3)cc1  37.4%
3. CC(C)(C)Oc1ncc(Br)c(OC(C)(C)C)n1  31.4%
4. CCC(C)(C)n1nnnc1CN(Cc1ccc(F)cc1)Cc1cc2cc(C)cc(C)c2[nH]c1=O  29.1%
5. COc1ccc(N=Nc2ccc(O)c(P(=O)(c3ccccc3)c3ccccc3)c2)cc1  25.3%
6. CCOC(=O)c1sc2nc(C)[nH]c(=O)c2c1C  15.6%
7. CCn1c2ccccc2c2cc(CC(N)=O)ccc21  13.3%
8. CCC(c1nnnn1C(C)(C)C)N(Cc1ccccc1)Cc1cc2ccc(C)cc2[nH]c1=O (configuration not stated)  12.1%
9. COc1ccc(C2(C(=O)N3CCC(n4cnc5cccnc54)CC3)CCCC2)cc1  11.4%
10. CCOC(=O)c1nnn(-c2nonc2OC)c1-c1ccccc1  11.4%
11. CSc1ccccc1C(=O)Nc1cccc(C(C)=O)c1  10.1%
12. COc1cccc(NC(=O)C(C)Oc2ccccc2)c1 (configuration not stated)  9.01%
13. COc1ccc(NCc2nnc(SCC(=O)Nc3ccc(C)cc3)n2C)cc1  8.87%
14. COC(=O)[C@H]1CCc2ccccc2N1C(=O)c1ccccc1F  8.05%
15. O=C(Cn1nc2c3ccccc3ncn2c1=O)NCc1cccs1  4.57%
16. COc1cccc(-c2nc3cc(C)ccc3o2)c1  3.47%
17. CCc1cc2cc3c(cc2nc1SCC(=O)Nc1ccccc1Br)OCCO3  -3.39%
18. N#Cc1c(NC(=O)CSc2nc3ccccc3c(=O)n2Cc2ccco2)sc2c1CCCC2  -3.51%
19. CS(=O)(=O)N1CCCc2cc(C(O)CN3CCN(c4cnccn4)CC3)ccc21 (configuration not stated)  -3.55%
20. CSc1ncc(C(=O)N2CC(CN3CCOCC3)c3ccccc32)cn1 (configuration not stated)  -3.66%
21. Cc1cc(NC(=O)CSc2nc3cc(Cl)ccc3c(=O)n2Cc2ccco2)no1  -4.33%
22. CC1(C)CC2CC(C)(CN2C(=O)c2ccc(Cl)cc2)C1 (configuration not stated)  -5%
23. O=P(O)(CP(=O)(c1ccccc1)c1ccccc1)c1ccccc1O  -5.29%
24. COC(=O)Cn1cnc2sc(C(=O)OC)c(C)c2c1=O  -5.66%
25. COc1ccc(C(=O)N2CC3(C)CC2CC(C)(C)C3)cc1OC (configuration not stated)  -6.8%
26. O=C(CCSc1nc(-c2ccco2)cc(C(F)(F)F)n1)NC1CCCCC1  -7.93%
27. CCN1CCN(C(=O)[C@H]2C[C@@H](c3ccc(OC)c(OC)c3)NS(=O)(=O)N2C)CC1  -8.26%
28. Cc1ccc(Cn2c3ccccc3n3c(SCC(=O)N4CCc5ccccc54)nnc23)cc1  -8.29%
29. O=C(Cn1nc(-c2ccncc2)oc1=O)N1CCCCC1  -10.9%
30. COCCNc1nnc(-c2ccccn2)s1  -12.4%
31. COC(=O)[C@H]1CCc2ccccc2N1C(=O)C1CCC1  -15.3%
32. Cc1ccc2cc(C#N)c(SCC(=O)Nc3cccc(C)c3C)nc2c1  -15.3%
33. CCC(C)OC(=O)C(C)n1cnc2sc(C(=O)Nc3ccccc3OC)c(C)c2c1=O (configuration not stated)  -16.1%
34. CCOc1ccc2[nH]c(=O)c(C(c3nnnn3CCOC)N3CCN(C)CC3)cc2c1 (configuration not stated)  -18.3%
35. CC1(C)Cc2c(C#N)c(SCc3nc4ccccc4[nH]3)nc(N3CCOCC3)c2CO1  -21.7%
36. CN(C)C(=O)CN1N=C(C(C)(C)C)Cn2c(cc3sccc32)C1=O  -24.7%
37. Cc1nn(C(C)C)c(C)c1CN(C)CCOc1ccccc1  -30.9%
38. COCCNC(=O)Cn1nc2c(C)cc3cc(C)cc(C)c3n2c1=O  -32.1%
39. CCOC(=O)c1c(-c2cccc(N)c2)cn2ccccc12  -32.9%
40. CCOC(=O)C1CCN(C(=O)Nc2c[nH]c3ccc(OC)nc3c2=O)CC1  -39.3%
41. CC(=O)c1ccc2c(ccc3ccccc32)c1  -39.4%
42. Cc1nc(S(=O)(=O)c2ccc(Cl)cc2)c(N2CCCCC2)o1  -42.2%
43. CCc1ncc(CNC2(c3ccc(Cl)cc3)CCC2)cn1  -47%
44. C=CCNC(=O)CN1CCC(c2ccccc2F)CC1  -47.4%
45. COc1ccc2nc(C)cc(SCC(=O)Nc3ccccc3Br)c2c1  -51.4%
46. COc1cc(C)c(-c2csc(NC(=O)C3(C)CCCO3)n2)cc1C (configuration not stated)  -62.2%
47. COc1cc(C#N)ccc1OCc1nc(-c2ccccc2)no1  -64.5%
48. CCOC(=O)C(C)NC(=O)c1cc2ccc(F)cc2[nH]1 (configuration not stated)  -92.7%
49. COc1ccc2[nH]cc(CCNC(=O)C3CCN(c4nc5ccccc5n4C)CC3)c2c1  -102%
50. O=c1[nH]c2ccc(S(=O)(=O)N3CCCC(c4ccccc4)C3)cc2[nH]1 (configuration not stated)  -114%

In the case of `O=C(CSc1nc2ccccc2c(=O)n1Cc1ccco1)Nc1ccccc1Cl`, the induction is reported as 67.4% (active).
`COc1cccc(NC(=O)c2ccccc2SC)c1` was tested, and the induction was 61.4% (active).
In the case of `CCOC(=O)c1c(N)nn(C(=O)c2ccccc2)c1-c1ccccc1`, the induction is reported as 69.9% (active).
`C/C(Cl)=C\CSc1nc(N2CCOCC2)c2c(c1C#N)CC(C)(C)OC2` was tested, and the induction was 67.7% (active).
For `COC(=O)c1sc2[nH]c(=S)n(N)c(=O)c2c1C`, the induction was 78.1% (active).
`COc1ccc2cc(C#N)c(SCC(=O)Nc3ccccc3Br)nc2c1` was tested, and the induction was 66.9% (active).
With `CCc1cc2ccccc2nc1SCC(=O)Nc1ccccc1Br` the induction was 65.9% (active).
With `COc1cccc(-c2cnc(OC(C)(C)C)nc2OC(C)(C)C)c1` the induction was 62% (active).
`CC1(C)CC2CC(C)(CN2c2ncnc3ccc(Br)cc23)C1` (configuration not stated) was tested, and the induction was 70% (active).
In the case of `CCc1ccc2[nH]c(=O)c(CN(Cc3ccc(F)cc3)Cc3nnnn3C(C)(C)C)cc2c1`, the induction is reported as 62.5% (active).
In the case of `CC(C)(C)c1cc(P(=O)(c2ccccc2)c2ccccc2)ccc1O`, the induction is reported as 66.9% (active).
`CC(=O)c1ccc2c(c1)c1ccccc1n2CC(C)C` was tested, and the induction was 66.9% (active).
